Measurements from PubChem BioAssay AID1457 (National Center for Advancing Translational Sciences (NCATS), 2008).
Hit rate of the full screen: of about 210,000 compounds, about 730 (0.35%) were called active. Not shown: some 1% with an inconclusive outcome. What follows is part of a selection rich in actives, with near analogues and random picks from the rest. A number with no mark means an inactive call. Calls come from the whole dose curve; as a rule, active = well fitted inhibition curve with a large enough effect; inconclusive = small, poorly fitted or top-dose-only effect; inactive = no such curve, though single readings can be large or run the other way.

Assay: qHTS Assay for Identifying the Cell-Membrane Permeable IMPase Inhibitors: Potentiation with Lithium;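 note: IP1 builds up when IMPase is blocked and the TR-FRET signal falls; nearly all actives have a fitted effect of over 50% in size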;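 for activity, negative = IMPase inhibition: plate controls were basal vehicle for no effect and high inhibitor control for full effect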
Conditions: CHO-M1 cells, IP1 TR-FRET (IP-One), carbachol + lithium; series mostly up to 59.4 µM; activity, negative = IMPase inhibition: at the top concentration
Source text: NIH Chemical Genomics Center [NCGC]
NIH Molecular Libraries Probe Production centers Network [MLPCN]
Assay Submitter (PI): Wei Zheng
Lithium has been widely used for the treatment of bipolar disorder. But lithium has a narrow therapeutic index and it can cause side effects such as thirst, weight gain, tremor, polyuria and memory problems. Although the mechanism for lithium action in treatment of bipolar disorder is still not fully understood, inhibition of inositol monophosphatase (IMPase) and the subsequent depletion of the inositol pool in living cells have been implicated as the primary therapeutic benefit of lithium therapy. Therefore, a selective IMPase inhibitor with reduced side effects might be a good drug candidate to replace lithium for the treatment of bipolar disorder. Several IMPase inhibitors have been discovered previously. However, they are not suitable for therapeutic use because of their poor cell membrane penetrability or oral bioavailability; the development of new cell-permeable IMPase inhibitors is needed.
IMPase catalyzes the hydrolysis of inositol-1-phosphate (IP1) to release free inositol. Binding of an agonist to a Gq coupled GPCR results in the activation of PLC, which hydrolyzes the PIP2 to form inositol-1,4,5-trisphosphate (IP3) and diacyl glycerol (DAG). While DAG activates protein kinase C (PKC), IP3 triggers the elevation of intracellular free Ca2+. The IP3 is very rapidly inactivated by hydrolysis to IP2, IP1 and then inositol by a series of enzymes including IMPase. Free inositols are used for synthesis of PI and thus start another inositol cycle.
To identify new cell-permeable IMPase inhibitors, we developed a cell-based IMPase assay in which the cytosolic IP1 is measured by a time-resolved fluorescence resonance energy transfer (TR-FRET) assay. In this assay, an IP1 specific antibody is used to detect the labeled IP1 tracer. When the cell lysate contains the elevated IP1 due to the inhibition of IMPase, the TR-FRET between the labeled antibody and IP1 tracer is disrupted resulting in a reduction in the total signal. Since the TR-FRET is used, this cell-based assay is a homogenous assay without cell wash and medium change that is suitable for assay miniaturization and HTS. In this particular assay, a small amount of lithium is added to potentiate the response of weak activators.
NCGC Assay Protocol Summary:
A Chinese hamster ovary (CHO) cell line stably expressing the M1 receptor (CHO-M1) was obtained from ATCC and maintained in F-12 Kaighn's media (Invitrogen, Carlsbad, CA) supplemented with 10 % FBS, 100 units/ml penicillin, 100 ug/ml streptomycin and 250 ug/ml geneticin at 37C, 5% CO2 in a humidified atmosphere. Before the assay, aliquots of cells were frozen and stored at -135C. The assay was performed in 1536-well format. Data are reported for both the ratio of the two emission wavelengths, and also for the component 'donor' channel, Em2=620. […] AC50 values were determined from concentration-response data modeled with the standard Hill equation.
(1) Frozen CHO-M1 cells were thaw, washed once with fresh media and resuspended in F12K media containing 10% FBS, 100 units/ml penicillin and 100 ug/ml streptomycin. Cells were plated at 4ul/well (2000 cells) in white, tissue culture treated 1536-well plates, and then cultured at 37C, 5 % CO2 for 16 to 30 hours.
(2) Add 23 nl/well of compound in DMSO solution. The final titration for each compound was between 0.6 nM and 46 uM.
(4) Incubation at 37C, 5 % CO2 for 30 min.
(5) Add 1 ul/well of d2-conjugated IP1 (d2-IP1) and 1 ul/well of Eu+ cryptate conjugated anti-IP1 antibody (Eu+-Ab) prepared in the cell lysis buffer, both from the IP-One kit (Cisbio, MA).
(6) Incubate at room temperature for 10 minutes.
(7) Detect the assay plate (Ex = 320, Em1 =665 and Em2 620) in a ViewLux plate reader.
Potency is the fitted concentration of half-maximal effect.

| Structure (SMILES) | Potency | activity, negative = IMPase inhibition |
| --- | --- | --- |
| CC(=O)c1c(O)c(C)c(O)c(Cc2c(O)c3c(c(C(=O)/C=C\c4ccccc4)c2O)OC(C)(C)C=C3)c1O | – | 26.8% |
| O=P(O)(O)C(O)c1ccc2ccccc2c1 (stereo not given) | – | 31.4% |
| CN(C)[C@@H]1C(=O)C(C(N)=O)=C(O)[C@@]2(O)C(=O)C3=C(O)c4c(O)cccc4[C@@](C)(O)C3CC12 (stereo not given in full) | 8.91 µM (active) | – |
| CN(C)C1C(=O)C(C(N)=O)=C(O)[C@@]2(O)C(=O)C3=C(O)c4c(O)cccc4[C@@](C)(O)C3C[C@@H]12 (stereo not given in full) | 10 µM (active) | – |
| O=c1oc2ccccc2c(O)c1C(c1ccccc1O)c1c(O)c2ccccc2oc1=O | 10 µM (active) | – |
| COc1cc(C(c2c(O)c3ccccc3oc2=O)c2c(C)n(C)n(-c3ccccc3)c2=O)ccc1O (stereo not given) | – | 1.66% |
| CC[C@@](O)(C(=O)O)c1cc2n(c(=O)c1CO)Cc1cc3ccccc3nc1-2 | – | -9.04% |
| CC(C)(c1ccccc1)c1ccc(O)cc1 | – | 0.357% |
| CCC(=O)CC(c1ccc([N+](=O)[O-])cc1)c1c(O)c2ccccc2oc1=O (stereo not given) | – | -1.57% [at 38.3 µM] |
| Clc1ccccc1 | – | -3.42% |
| c1ccc(N2CC[C@@]3(CCCNC3)C2)nc1 | – | 15% |
| O=C(CN1CCN(S(=O)(=O)c2ccc3ccccc3c2)CC1)NC(=O)NC1CCCCC1 | – | 42.4% [at 38.3 µM] |
| CC[N+](C)(CC)CCC[n+]1c(-c2ccccc2)c2cc(N)ccc2c2ccc(N)cc21 | inactive | – |
| O=C(O)C(=O)Cc1ccc2c(c1)OCO2 | – | 4.01% |
| c1ccc(Cc2nn3c(Cn4cnc5ccccc54)nnc3s2)cc1 | – | 47% [at 38.3 µM] |
